# Test results published in the supplement of paper PMC11417369.
# ± gives the standard deviation of the averaged measurements. The full ranking holds about 25,000 sequences; the median of “ln(normalized median fluorescence intensity)” is about 8.9, and the highest 2% start at about 10. This is one part of a sample in which the highest values are shown more often than they occur.
# Tested on: PfAP2-LT AP2 domain (GST-tagged)
# Assay: gcPBM binding intensity (ln(normalized median fluorescence intensity)); higher = stronger DNA binding
# Outline: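 DNA-binding domains from P. falciparum, fused to GST and produced in E. coli, were put on an Agilent 4 × 180k double-stranded probe array for 1 h in 1× PBS holding 1% milk, 0.2 mg/ml BSA, 0.5% salmon testes DNA and 0.03% Triton X-100. Probes were primer-extended, 36 bp long and drawn from intergenic genomic regions, with negative controls included. After Alexa488 anti-GST antibody detection and a 488 nm scan, binding intensity was set as the highest Masliner-normalised natural-log median intensity across replicate spots of either probe orientation.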
row,Sequence,gcPBM binding intensity (ln)
1,TTAATACCCAGACACACACACACAAAATAAAATACA [CACACA_site7968],10.1 ± 0.48
2,ATAAAATTATATACTCGTACACAAAAAAAAAAAATA [XGTACX_site6035],8.77 ± 0.47
3,TTAATCATAAAAGTCACACATAATAAGAAAAAGCTT [CACACA_site4616],8.78 ± 0.37
4,AAAAAAAAAACAAATACACACGCACCCAAAAAAAAA [CACACA_site8166],9.61 ± 0.18
5,CATATACGCAAACACACACACATATATATATATATA [CACACA_site501],10.3 ± 0.27
6,CATACACGCGGACACACACACACACGCATATATAAC [CACACA_site6427],10.1 ± 0.23
7,TTAACAAAGAAACACACACACACACCCAAAAAAAAA [CACACA_site516],10.2 ± 0.11
8,AACATATACACGAACACACACACATATAAATAAATA [CACACA_site6380],9.87 ± 0.23
9,CATAAAAATGAACATACACACATATATATATATATA [CACACA_site2498],9.8 ± 0.17
10,ATAATTATATAAATATATATAATATATATATGAAAA [XGTACX_negctrl_site357],8.58 ± 0.58
11,TATAATAATCCACAAGCACACACACCCACATATATA [CACACA_site8343],9.91 ± 0.32
12,TAACAAATATTATTTTGTACATAATATATATATATA [XGTACX_site6898],8.6 ± 0.32
13,AATAAAGCAATAAATACACACATATATATATATATA [CACACA_site2934],9.955 ± 0.0071
14,TAAATAAATAAAAAAACACACATATAAATATAAATA [CACACA_site7815],8.9 ± 0.52
15,ATAAAAATAAAAAGTGTGCACACAAAAATATATATA [GTGCAC_site9931],9.62 ± 0.36
16,TTATAAATAAAAAATACACACATATATATATATATA [CACACA_site207],9.64 ± 0.2
17,TCGTCTCTTCTTGTTCTGTTTTAGAAGGCTATATAT [CACACA_negctrl_site180],8.88 ± 0.44
18,ATATATATATATATATGTACACACATCAATCATATT [XGTACX_site4005],9.96 ± 0.33
19,AAAAAAAAAAAACACACACACATATATATATATATA [CACACA_site732],10.4 ± 0.19
20,CACACCCACCAACACACACACAAAAAAAAAAAGAAA [CACACA_site500],9.56 ± 0.47
21,TGAAGCAAAAACAAAACACACATATAAATAAATAAA [CACACA_site3925],9.15 ± 0.52
22,GGCATATATATATGCACACATACATATATACATGTG [CACACA_site3859],9.7 ± 0.3

row,Sequence,gcPBM binding intensity (ln)
1,AATATTTTAATGCACACACACAAAAAAAAAAAAAAA [CACACA_site7374],9.18 ± 0.33
2,GAATAATCCAAACACACACACACACCCGAATAAATA [CACACA_site482],10.3 ± 0.45
3,TATATATATATACCAACACACATACATATATATATA [CACACA_site8530],9.38 ± 0.14
4,AAGGTAAACGGACACACACACATACAAAAAAAAAAA [CACACA_site5961],9.77 ± 0.67
5,CATATTTGGAAACACACACACATATTTATATATATA [CACACA_site3569],9.62 ± 0.38
6,CTTATGTTTTTTAAGTGTACATATTATACGTATTAT [XGTACX_site1176],9.02 ± 0.42
7,TAAAAAGAAATGTAAAGTACAAATTTGAATAACATG [XGTACX_site7981],8.88 ± 0.52
8,CAAAGGGAAATTAACACACACATATATATATATATA [CACACA_site2453],10.3 ± 0.2
9,AATAAATTTAGACACACACACACATATAAATAAATA [CACACA_site6531],10.1 ± 0.23
10,TATATACAAAATGCCTGTACATATATATTTATTTAT [XGTACX_site761],8.85 ± 0.35
11,TATACCTTTTTATTCACACATATATGTCATATGTCA [CACACA_site5423],9.28 ± 0.5
12,AAAAAAAAAAAACACACACACACACCCATATATAAA [CACACA_site1170],9.995 ± 0.064
13,AGCCTCGGGGTCATATATATATATATATATATATAT [CACACA_negctrl_site512],10.35 ± 0.05
14,AATATATATATATATATTTTTGTTAGAATATGGAAT [GTGCAC_negctrl_site434],8.65 ± 0.32
15,CCCACAAAGGAATATACACACATATATATATATATA [CACACA_site4091],9.95 ± 0.18
16,TACACAAGCAGACACACACACATATAGATTTATATA [CACACA_site6715],9.65 ± 0.35
17,AACATTATAAGACACACACACACATATATATATATA [CACACA_site8259],10.3 ± 0.3
18,ACCTTTTGGATTATATGTACATATATATATATATAT [XGTACX_site2687],9.61 ± 0.26
19,ATACATACATACATACGTACATATGTATATATATAT [XGTACX_site8498],9.23 ± 0.14
20,AAAGGGGATATATGAACACACAAAAAAAAAATATAT [CACACA_site2896],9.13 ± 0.68
21,AAAAAAAATATATATGCACACACAAAAAAACAAATT [CACACA_site8349],9.48 ± 0.37
22,TTTTCAATTAATAATACACACATGTATATATCATTA [CACACA_site7539],8.81 ± 0.43
